Assay outcomes deposited in PubChem BioAssay by National Center for Advancing Translational Sciences (NCATS).
Tau fibril ThT = inhibitors of human tau fibril formation, thioflavin T binding | recombinant tau K18 P301L, heparin-induced fibrillization, ThT fluorescence | Potency, µM (top dose mostly 57.4 µM), for the others: at the top dose activity, negative = inhibition, most hits filed as inhibitors | 270,000 tested, 2.1% active; further: nearly all actives have a fitted effect of over 55% in size
Target sequence (P10636 561-689 P618L limits assumed): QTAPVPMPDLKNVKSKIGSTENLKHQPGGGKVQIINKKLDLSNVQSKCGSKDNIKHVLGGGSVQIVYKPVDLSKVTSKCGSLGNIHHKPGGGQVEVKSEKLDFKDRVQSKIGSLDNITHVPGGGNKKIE
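ThT emission at 510 nm, taken 1 hr after adding 30 uM dye, quantifies aggregates formed when 20 uM heparin acts on human tau K18 P301L for 6 hr at 37 C.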
Tau fluor cs = counter-screen for tau fibril formation inhibitors; Potency, µM (doses to about 57.7 µM), without a hit: at the top dose activity change, negative = decrease; tau K18 P301L (four-repeat tau fragment) Alexa594 fluorescence, heparin fibrillization; 280,000 tested, 0.93% active; AID 1463; further: nearly all actives have a fitted effect of over 55% in size
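Human K18 P301L tau (15 uM unlabeled plus 0.24 uM Alexa 594-labeled, final) in 100 mM sodium acetate pH 7 was mixed with compound and 20 uM heparin and incubated 6 hr at 37 C.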
Sfp inh = inhibitors of Bacillus subtilis Sfp phosphopantetheinyl transferase. Biochemical Sfp PPTase activity, qHTS. Potency, µM, for the others: largest response in the series, negative = inhibition, hits mostly inhibitors. 310,000 tested, 3.5% active;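 further: the enzyme is Sfp with the accession as filed and its product quenches rhodamine fluorescence; 0% = enzyme reaction without inhibitor and -100% = no enzyme wells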
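After 15 min at room temperature with compound, 15 nM Sfp received 5 uM rhodamine-CoA plus 12.5 uM BHQ-2-ybbR (50 mM Hepes pH 7.6, 10 mM MgCl2). Rate came from the fluorescence difference over 30 min, ex 525/em 598 nm.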
PLK1 PBD block = blocks phosphopeptide binding to human PLK1 polo-box domain. P53350. Plk1 PBD binding of FITC phosphopeptide, fluorescence polarization. Potency, µM, for the others: max response, negative = inhibition, hits mostly inhibitors. 360,000 tested, 2.8% active. AID 720504; further: series mostly up to about 57 µM; nearly all actives have a fitted effect of over 65% in size
VDR inhibitor = blocks the human vitamin D receptor | P11473 | VDR-SRC2-3 peptide fluorescence polarization, 2 h | Potency, µM, inactives show max response, negative = inhibition, actives largely listed as inhibitors | 400,000 tested, 0.93% active | AID 504847
Target sequence (P11473 whole entry, looked up): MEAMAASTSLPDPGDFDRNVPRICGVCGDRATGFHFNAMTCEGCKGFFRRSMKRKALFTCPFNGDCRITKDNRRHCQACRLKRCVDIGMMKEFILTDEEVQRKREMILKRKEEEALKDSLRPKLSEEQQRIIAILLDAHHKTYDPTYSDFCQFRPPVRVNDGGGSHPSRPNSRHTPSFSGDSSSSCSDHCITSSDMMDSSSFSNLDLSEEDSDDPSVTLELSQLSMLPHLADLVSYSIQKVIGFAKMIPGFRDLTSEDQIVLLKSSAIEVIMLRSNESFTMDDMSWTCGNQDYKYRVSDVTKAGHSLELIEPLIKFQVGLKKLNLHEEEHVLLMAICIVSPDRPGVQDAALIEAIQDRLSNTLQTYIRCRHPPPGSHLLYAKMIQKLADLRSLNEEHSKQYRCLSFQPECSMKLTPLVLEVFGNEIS
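Measured by FP: displacement of SRC2-3 coactivator peptide from VDR by library compounds, following a two-hour ambient incubation.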
Tau fibril FP = blocks human tau fibril formation measured by polarization. P10636. K18 P301L tau heparin fibrillization, Alexa594 FP, 6 h. Potency, µM (top dose mostly 57.7 µM), without a hit: top-dose activity, negative = inhibition, actives largely listed as inhibitors. 280,000 tested, 0.39% active; further: nearly all actives have a fitted effect of over 55% in size
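Read-out: fluorescence polarization of Alexa 594-labeled tau (0.24 uM), 555 nm excitation, 632 nm emission. Mixtures held 15 uM unlabeled K18 P301L, compound and 20 uM heparin, pH 7 acetate buffer, incubated 6 hr at 37 C.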
* = called active by the depositor; ? = inconclusive; · = no result given; [ ] = dose if it differs, or a comment. Shown are actives, neighbours in structure and some others; about 6% of the full set was active somewhere. The call rests on the fitted dose curve; in most records, active means well fitted curve in the direction sought with a large enough effect; inconclusive means small, poorly fitted or top-dose-only effect, or another doubt; inactive means no such curve, though single readings can be large; an effect the other way counts as inactive or inconclusive. Unless noted, on the % scale 0 is the no-effect control and ±100 the full control effect; potency means the concentration at half of the fitted maximal effect.

SMILES	Tau fibril ThT	Tau fluor cs	Sfp inh	PLK1 PBD block	VDR inhibitor	Tau fibril FP
COc1ccccc1-c1cnc(C(O)c2cc(C)c(OC)c(C)c2)[nH]1 (stereo not drawn)	·	·	·	-0.2%	·	·
C#CCN1C(=O)S/C(=C\c2ccc(-c3ccc(C(=O)O)cc3C)o2)C1=O	·	·	-29.8%	?	-12.2%	·
COc1ccc(OC)c(NC(=O)CC2C(=O)NCCN2C(=O)C(F)(F)F)c1 (stereo not drawn)	-6.0%	-3.1%	·	·	13.8%	-3.0%
CN(C)/C=C/c1c([N+](=O)[O-])c2ccc(O)cc2n1-c1ccccc1	12.6µM*	15.8µM*[quencher]	2.51µM*	0.4%	?	?
O=c1c2oc3ccccc3c2n(Cc2cccc(C(F)(F)F)c2)c(=O)n1Cc1ccc2c(c1)OCO2	3.5%	-15.1%	·	·	-5.8%	-16.9%
Cc1ccccc1-c1nc(SCC(=O)NCc2ccco2)c2c(=O)n(C)c(=O)n(C)c2n1	5.7%	7.9%	·	·	-5.7%	1.8%
Cc1cccc(-n2ccnc2SCC(=O)Nc2nccs2)c1C	?	-18.2%	18.3%	26.7µM*	-17.3%	-1.3%
Oc1ccc(-c2nc3ccc(Cl)cn3c2Nc2ccc(Cl)cc2)cc1	9.3%	?	·	·	6.3%	?
COc1ccc2[nH]cc(CCNc3ncnc4ccc(-c5ccccc5C#N)cc34)c2c1	?	14.1µM*[quencher]	14.9%	·	-6.5%	13.6%
O=[N+]([O-])c1cc2oc3c(c2c(C=NCc2ccccc2)c1O)CCCC3	5.01µM*	-11.5%	7.9%	-23.9%	-6.2%	?
COc1ccc(CCNC(=O)c2ccc3c(c2)N(Cc2ccc(F)cc2)C(=O)CS3)cc1OC	-1.0%	-18.6%	·	·	-25.1%	6.7%
COc1ccc(-n2c(SCC(=O)C(C)(C)C)nc3c(sc(=S)n3-c3ccccc3)c2=O)c(OC)c1	·	·	3.55µM*	3.77µM*	31.6µM*	·
C#CCOCCOCCOCCNc1nc(N2CCN(C(=O)[C@H](Cc3cc4ccccc4[nH]3)n3cc([C@@H](N)CC(C)C)nn3)CC2)nc(N2CCN(C(=O)[C@H](Cc3cc4ccccc4[nH]3)n3cc([C@@H](N)CC(C)C)nn3)CC2)n1	?	-14.1%	15.8µM*	0.5%	18.9%	?
CC[C@@H](C)[C@@H](C(=O)Nc1ccc(C)cc1)N1Cc2ccccc2C1=O	-12.1%	-15.8%	·	·	-10.9%	-2.4%
CC(=O)c1ccc(N2CCN(c3ncnc4c3c(-c3ccccc3)cn4-c3cccc(C)c3)CC2)cc1	-16.2%	-7.1%	·	·	2.9%	0.8%
Oc1c(C(c2ccccc2)N2CCCCC2)ccc2ccccc12 (stereo not drawn)	·	·	·	2.99µM*	·	·
COc1ccc(S(=O)(=O)N(CC(=O)Nc2cc(Cl)ccc2C)Cc2ccccc2)cc1OC	6.0%	?	·	·	-5.2%	-12.7%
O=C(CSc1nc2cc(S(=O)(=O)N3CCOCC3)ccc2o1)NC1CCCc2ccccc21 (stereo not drawn)	-2.8%	12.1%	10µM*	6.7µM*	?	-7.7%
C=CCn1c(O)c(/C=C2\C=NN=C2c2ccccc2)sc1=S	?	?	-15.6%	0.9%	4.7%	?
CC(C)C[C@H]1CN(CCCC[C@@H]2CNC(=O)C(=O)N2CC2CCCCC2)C(=O)C(=O)N1CC1CCCCC1	·	·	·	-4.3%	·	·
CCOc1ccc(C2C(C(=O)Nc3ccc(OC)cc3)=C(C)Nc3nc(SCc4ccc(Cl)cc4)nn32)cc1 (stereo not drawn)	?	0.3%	·	·	11.8%	-13.3%
COc1ccccc1-n1c(CNC(=O)c2ccco2)nnc1SCC(=O)Nc1ccc(F)cc1	3.7%	2.0%	3.0%	-7.5%	1.9%	4.5%
N/C(=N\OC(=O)c1ccc(F)cc1)c1nonc1N	11.7%	0.7%	24.9%	-17.8%	5.6%	4.2%
COc1cccc(N(CC(=O)Nc2ccccc2C)S(C)(=O)=O)c1	-2.8%	-5.8%	8.2%	-6.4%	-1.4%	1.0%
On1onc2c3cc(-c4ccccc4)nc3ccc21	3.98µM*	12.6µM*[quencher]	-7.7%	2.1%	0.8%	?
SMILES	Tau fibril ThT	Tau fluor cs	Sfp inh	PLK1 PBD block	VDR inhibitor	Tau fibril FP
CC1=NN(c2ccc(C(=O)O)cc2)C(=O)/C1=C\c1ccc(OC(=O)c2cccs2)cc1	?	7.9%	?	0.752µM*	?	?
O=C(NCc1ccccc1Cl)c1ccc2c(c1)N(Cc1ccccc1)C(=O)c1ccccc1S2	10.1%	-10.4%	·	·	6.9%	-19.5%
CCOC(=O)c1c(C)oc2c1cc(NS(=O)(=O)c1ccc(C(=O)O)cc1)c1ccccc12	·	·	56.2µM*	26.7µM*	-1.9%	·
COc1ccc(C#Cc2cnc3c(c2)C(=O)N([C@@H](C)CO)C[C@@H](C)[C@@H](CN(C)CC2CCOCC2)O3)cc1	·	·	·	-6.9%	·	·
CCOC(=O)c1nnc2c(-c3ccc(F)cc3)c(C)nn2c1N	?	2.1%	·	·	-0.4%	-1.4%
O=C(NCCn1cc(SCc2ccc(C(F)(F)F)cc2)c2ccccc21)c1ccccc1F	?	?	·	·	8.1%	-14.8%
COc1ccc(N2C(S)=C(C#N)C(=O)NC2c2ccc(OC)c(OC)c2)cc1 (stereo not drawn)	28.2µM*	-25.1%	22.4µM*	-27.5%	39.8µM*	?
CCOC(=O)c1c(NC(=O)COC(=O)Cn2c(C)nc3ccccc32)sc2c1CCCC2	?	-6.8%	31.6µM*	0.9%	6.4%	2.5%
Cc1[nH]c2ccccc2c1/C=N/NC(=S)NC(C)C	?	15.8µM*[quencher]	?	-8.8%	4.0%	13.4%
CC(C)C(C(=O)Nc1nccs1)N1C(=O)c2ccccc2C1=O (stereo not drawn)	-2.5%	4.4%	7.9%	21.2µM*	-4.7%	0.5%
c1ccc2c(SCc3cn4ccccc4n3)nncc2c1	-8.6%	-6.9%	44.7µM*	-6.3%	1.5%	-9.3%
CCc1nnc(NC(=O)CSc2nccn2-c2cccc(C)c2C)s1	-7.8%	-10.2%	?	-6.4%	14.2%	?
CO/N=C(\Cn1ncc(N2CCCC2)c(Br)c1=O)c1ccc(Cl)cc1	-12.3%	-8.7%	89.1µM*	-10.7%	-13.3%	-8.9%
c1cc2c(cc1C1CCCCC1)c1c3n2CCCNC3CCC1 (stereo not drawn)	?	-13.7%	31.6µM*	-1.0%	6.5%	4.1%
CCCn1c(C)cc(-c2csc(N)n2)c1C	15.8µM*	?	56.2µM*	-18.6%	44.8%	?
Cc1nc(N2CCCCC2)sc1C(=O)c1ccc(SCCO)c([N+](=O)[O-])c1	?	?	-25.9%	8.44µM*	?	11.4%
Clc1cccc(N2CCN(c3nc4ccccc4c4nc(-c5cccnc5)nn34)CC2)c1	-11.6%	-16.6%	·	·	2.1%	-3.8%
O=c1cc(N2CCc3ccccc32)[nH]c(=O)n1-c1ccc(Br)cc1	28.2µM*	-27.6%	-11.2%	-7.5%	4.2%	?
Cc1cc2cc(CN(Cc3nnnn3C3CCCCC3)CC3CCCO3)c(=O)[nH]c2cc1C (stereo not drawn)	0.1%	8.8%	50.1µM*	-7.2%	-2.5%	1.1%
COc1ccc(/C=C/C(=O)Nc2c(C(=O)O)[nH]c3ccccc23)cc1OC	?	-17.2%	10.2%	26.7µM*	?	6.8%
COc1ccc(CCNC(=O)C(=O)NCC2CCCN2S(=O)(=O)c2ccccc2)cc1OC (stereo not drawn)	·	·	·	0.9%	-15.9%	·
C=C(C)COc1ccc(-c2[nH]ncc2-c2ccc(OC)c(OC)c2)c(O)c1	-9.6%	25.1µM*[quencher]	14.5%	0.8%	17.2%	8.0%
O=C(/C=C/c1ccc(OCc2cccc(Cl)c2)cc1)N1CCOCC1	-17.3%	-4.8%	-6.8%	3.0%	3.8%	6.0%
COCCNc1ncnc2ccc(-c3ccccc3C)cc12	·	·	79.4µM*	·	?	·
